Results taken from the supplement of paper PMC3545927.
This is one part of the list. The hit rate among all sequences tested is not known here.

Target: furin, P09958
Assay: furin cleavage Z-score vs untreated control; higher = more cleavage, active = 3.5 or more, inactive = 1 or less, 8 variable residues between constant flanks
Method: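 Multiplexed peptide-cDNA fusion cleavage assay. 8-mer variable peptides flanked by constant Cys-Ala (N-term) and Ala-Gly-Asn-Ala-Ser-Ala-Ser-Ala (C-term) and conjugated to a cDNA oligonucleotide were bead-immobilised via the N-terminus. They were treated with purified furin at a 1:10 enzyme:substrate ratio in 50 mM HEPES pH 7.5, 1 mM CaCl2, 100 mM NaCl for 7.5, 15 or 30 min. Released cDNA was counted by next-generation sequencing, and log counts versus no-furin controls were lowess-adjusted and converted to robust Z-scores.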

Chain of furin, P09958 (P09958 whole entry): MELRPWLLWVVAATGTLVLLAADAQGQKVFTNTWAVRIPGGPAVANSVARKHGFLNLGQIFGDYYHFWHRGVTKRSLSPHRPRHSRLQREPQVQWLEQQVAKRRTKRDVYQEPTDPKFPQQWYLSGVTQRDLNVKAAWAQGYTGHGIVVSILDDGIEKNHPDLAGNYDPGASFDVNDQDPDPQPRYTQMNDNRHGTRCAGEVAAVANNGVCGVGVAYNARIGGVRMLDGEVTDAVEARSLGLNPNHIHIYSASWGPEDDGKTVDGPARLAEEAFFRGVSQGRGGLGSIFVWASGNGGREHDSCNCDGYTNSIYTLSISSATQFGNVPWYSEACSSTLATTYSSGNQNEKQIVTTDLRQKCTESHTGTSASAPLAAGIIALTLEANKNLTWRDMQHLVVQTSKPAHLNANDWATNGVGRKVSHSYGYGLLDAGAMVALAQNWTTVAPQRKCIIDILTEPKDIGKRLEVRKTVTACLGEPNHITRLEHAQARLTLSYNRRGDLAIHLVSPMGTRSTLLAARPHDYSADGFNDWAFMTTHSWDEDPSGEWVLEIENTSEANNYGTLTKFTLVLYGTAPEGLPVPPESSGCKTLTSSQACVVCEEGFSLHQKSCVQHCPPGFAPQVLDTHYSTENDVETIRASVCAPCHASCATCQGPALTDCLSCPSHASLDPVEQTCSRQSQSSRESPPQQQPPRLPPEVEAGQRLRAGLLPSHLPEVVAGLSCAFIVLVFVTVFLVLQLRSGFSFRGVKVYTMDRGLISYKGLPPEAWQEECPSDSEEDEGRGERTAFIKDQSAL

Sequence | furin cleavage Z-score (7.5 min) | furin cleavage Z-score (15 min) | furin cleavage Z-score (30 min)
CADGPDGPEEAGNASASA [CS6] | -0.625 (inactive) | -0.697 (inactive) | 0.000165 (inactive)
CAVSVIPTSGAGNASASA [HC872] | -1.15 (inactive) | -1.43 (inactive) | -0.759 (inactive)
CALALLSCLTAGNASASA [HC250] | 0.23 (inactive) | 0.192 (inactive) | 0.0802 (inactive)
CADAAARVTAAGNASASA [HC1130] | -0.857 (inactive) | -0.374 (inactive) | -0.0041 (inactive)
CAASPRVARFAGNASASA [FS-1586] | 7.18 (active) | 7.05 (active) | 9.24 (active)
CADAARVARFAGNASASA [FS-220] | 1.88 | 3.12 | 3.56 (active)
CAASIRHARFAGNASASA [FS-580] | 4.24 (active) | 6.42 (active) | 7.16 (active)
CAASHRSTRFAGNASASA [FS-1309] | 0.749 (inactive) | 3.07 | 5.05 (active)
CAAGHAVGIFAGNASASA [HC747] | 0.991 (inactive) | -0.922 (inactive) | -0.149 (inactive)
CASCQRRTRFAGNASASA [FS-379] | -0.682 (inactive) | 1.81 | 2.4
CAEVTCHRPSAGNASASA [HC2358] | 0.503 (inactive) | 1.09 | -0.419 (inactive)
CASTPCSCHLAGNASASA [HC2540] | -2.32 (inactive) | -0.121 (inactive) | -0.978 (inactive)
CAVVCCSMPYAGNASASA [HC2079] | 1.07 | 1.5 | 0.76 (inactive)
CAMEECSQHRAGNASASA [HC1773] | 0.467 (inactive) | 0.921 (inactive) | 2.83
CAAQQTRGLLAGNASASA [HC677] | -1.39 (inactive) | -0.431 (inactive) | 0.105 (inactive)
CARRARASDRAGNASASA [FS-2176] | 3.3 | 2.19 | 4.92 (active)
CAIKARAACRAGNASASA [HC1519] | 0.264 (inactive) | -0.0832 (inactive) | 0.862 (inactive)
CARRARQARRAGNASASA [FS-1071] | -0.692 (inactive) | 0.798 (inactive) | 2.53
CAPRARAARRAGNASASA [FS-1550] | 4.8 (active) | 6.53 (active) | 7.08 (active)
CASLRAFTEAAGNASASA [HC1538] | -0.614 (inactive) | -1.13 (inactive) | 0.282 (inactive)
CAEINRPRRIAGNASASA [FS-156] | 0.686 (inactive) | -0.166 (inactive) | 0.217 (inactive)
CAYLARNARIAGNASASA [FS-319] | -0.614 (inactive) | -1.5 (inactive) | 0.218 (inactive)

Sequence | furin cleavage Z-score (7.5 min) | furin cleavage Z-score (15 min) | furin cleavage Z-score (30 min)
CATLGRHRRIAGNASASA [FS-305] | 0.637 (inactive) | 4.75 (active) | 4.61 (active)
CAGLSRHRRIAGNASASA [FS-1329] | 4.21 (active) | 4.36 (active) | 4.6 (active)
CASLVRNRRIAGNASASA [FS-626] | 3.81 (active) | 7.06 (active) | 7.84 (active)
CAVGSKQRRIAGNASASA [FS-631] | -0.93 (inactive) | -0.511 (inactive) | -0.419 (inactive)
CALYNRTRRIAGNASASA [FS-61] | -0.475 (inactive) | 0.0321 (inactive) | 0.723 (inactive)
CANKNRLRRIAGNASASA [FS-696] | 2.17 | 3.21 | 3.66 (active)
CALSTGCVVIAGNASASA [HC998] | -0.865 (inactive) | -1.26 (inactive) | 1.11
CAAAGLQDCTAGNASASA [HC1523] | -0.616 (inactive) | -1.19 (inactive) | -0.342 (inactive)
CASTHCSAHLAGNASASA [HC2515] | 0.673 (inactive) | 1.32 | -0.709 (inactive)
CASNSLLRHHAGNASASA [HC1384] | 0.356 (inactive) | -0.0116 (inactive) | 0.517 (inactive)
CAAVCTRGVAAGNASASA [HC752] | 0.499 (inactive) | 0.0628 (inactive) | 1.04
CASASRNRRHAGNASASA [FS-1276] | 12.5 (active) | 11.1 (active) | 8.5 (active)
CALARRQRRHAGNASASA [FS-266] | 7.59 (active) | 7.8 (active) | 6.43 (active)
CAASSREIRQAGNASASA [FS-1446] | 0.448 (inactive) | 1.14 | 0.453 (inactive)
CARSYRDSGIAGNASASA [FS-2463] | 0.464 (inactive) | 1.76 | -0.62 (inactive)
CANIRTGVRTAGNASASA [HC799] | -0.448 (inactive) | -0.243 (inactive) | -0.393 (inactive)
CARSYRIVRTAGNASASA [FS-1934] | 5.65 (active) | 7.17 (active) | 7.79 (active)
CAASSRWRRHAGNASASA [FS-117] | 6.7 (active) | 5.67 (active) | 5.46 (active)
CAREMRALACAGNASASA [FS-2917] | 0.375 (inactive) | -0.261 (inactive) | 0.24 (inactive)
CATTYCSGSWAGNASASA [HC1869] | -2.31 (inactive) | -0.739 (inactive) | -0.526 (inactive)
CAGAVYTFYGAGNASASA [HC553] | -0.781 (inactive) | -1.17 (inactive) | -0.823 (inactive)
